Values joined by “and” are separate entries in the source; they are usually repeats but may differ in a detail not shown here. Equal entries are not always repeated. About 2,000 (36%) of roughly 5,500 compounds were called active. About 18% were inconclusive and are not listed. Cut-off read from the data, not from the text of the source: active = normalized growth mostly below about 0.91 (no sharp cut-off); inconclusive = no clear call, values can overlap the other calls; inactive = mostly above about 0.92. The list shows a part of the results.
Experiment: chemical genetic growth profiling, strain panel (AID 1159580);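 note: tested at 20 µM; growth read once vehicle control cultures reached saturation at 30 °C; 1 = growth at the plate median or of vehicle wells; lower values mean less growth of the strain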
Conditions: S. cerevisiae deletion strains, growth OD

Measured: normalized growth

O=C1CN(/N=C\c2ccc([N+](=O)[O-])o2)C(=O)N1
active: locus YDR392W, strain spt3, stronger effect = lower value 0.68 | locus YER155C, strain BEM2 (second series), stronger effect = lower value 0.854
inactive: locus YAL013W, strain DEP1, stronger effect = lower value 0.993 | locus YAL021C, strain ccr4, stronger effect = lower value 0.98 | locus YAL026C, strain drs2, stronger effect = lower value 0.956 | locus YAL030W, strain snc1, stronger effect = lower value 0.986 | locus YBL061C, strain skt5, stronger effect = lower value 0.987 | locus YBR009C, strain hhf1, stronger effect = lower value 0.977 | locus YBR021W, strain FUR4, stronger effect = lower value 0.997 | locus YBR023C, strain chs3, stronger effect = lower value 0.982 | locus YBR171W, strain sec66, stronger effect = lower value 0.982 | locus YBR229C, strain ROT2, stronger effect = lower value 1.01 | locus YBR231C, strain swc5, stronger effect = lower value 0.977 | locus YBR279W, strain paf1, stronger effect = lower value 0.97 | locus YCL011C, strain gbp2, stronger effect = lower value 0.964 | locus YCL016C, strain dcc1, stronger effect = lower value 0.99 | locus YCL029C, strain bik1, stronger effect = lower value 1.01 | locus YCL061C, strain MRC1, stronger effect = lower value 0.986 | locus YCL069W, strain vba3, stronger effect = lower value 0.956 | locus YCR088W, strain abp1, stronger effect = lower value 0.966 | locus YDL005C, strain med2, stronger effect = lower value 0.967 | locus YDL035C, strain GPR1, stronger effect = lower value 0.978 | locus YDL040C, strain nat1, stronger effect = lower value 0.97 | locus YDL074C, strain BRE1, stronger effect = lower value 0.914 | locus YDL101C, strain DUN1, stronger effect = lower value 0.995 | locus YDL134C, strain PPH21, stronger effect = lower value 1 | locus YDL185W, strain tfp1, stronger effect = lower value 0.99 | locus YDL192W, strain arf1, stronger effect = lower value 0.991 | locus YDR001C, strain nth1, stronger effect = lower value 0.975 | locus YDR069C, strain doa4, stronger effect = lower value 0.94 | locus YDR101C, strain arx1, stronger effect = lower value 0.976 | locus YDR137W, strain rgp1, stronger effect = lower value 1.02 | locus YDR150W, strain NUM1, stronger effect = lower value 1 | locus YDR159W, strain sac3, stronger effect = lower value 0.954 | locus YDR162C, strain NBP2, stronger effect = lower value 0.99 | locus YDR195W, strain ref2 0.979 | locus YDR297W, strain sur2, stronger effect = lower value 0.983 | locus YDR318W, strain mcm21, stronger effect = lower value 0.973 | locus YDR334W, strain swr1, stronger effect = lower value 0.976 | locus YDR335W, strain msn5, stronger effect = lower value 0.986 | locus YDR388W, stronger effect = lower value 0.995 | locus YDR502C, strain sam2, stronger effect = lower value 0.974 | locus YEL003W, strain gim4, stronger effect = lower value 0.942 | locus YEL037C, strain rad23, stronger effect = lower value 0.963 | locus YEL061C, strain CIN8 (second series), stronger effect = lower value 0.969 | locus YEL061C, strain CIN8, stronger effect = lower value 0.996 | locus YER015W, strain faa2, stronger effect = lower value 0.961 | locus YER016W, strain bim1, stronger effect = lower value 0.96 | locus YER110C, stronger effect = lower value 0.99 | locus YER111C, strain swi4, stronger effect = lower value 0.981 | locus YER155C, strain BEM2, stronger effect = lower value 0.998 | locus YER167W, strain BCK2, stronger effect = lower value 0.985 | locus YFR010W, strain ubp6, stronger effect = lower value 0.942 | locus YGL078C, strain dbp3, stronger effect = lower value 0.977 | locus YGL086W, strain mad1, stronger effect = lower value 0.977 | locus YGL167C, strain pmr1, stronger effect = lower value 0.983 | locus YGL173C, strain kem1, stronger effect = lower value 0.987 | locus YGL227W, strain vid30, stronger effect = lower value 0.979 | locus YGL240W, strain doc1, stronger effect = lower value 0.922 | locus YGL248W, strain PDE1, stronger effect = lower value 1 | locus YGL253W, strain hxk2, stronger effect = lower value 0.976 | locus YGR078C, strain PAC10, stronger effect = lower value 0.975 | locus YGR135W, strain pre9, stronger effect = lower value 0.963 | locus YGR229C, strain SMI1, stronger effect = lower value 0.958 | locus YGR252W, strain gcn5, stronger effect = lower value 0.804 | locus YHR013C, strain ard1, stronger effect = lower value 0.942 | locus YHR027C, strain rpn1, stronger effect = lower value 0.985 | locus YHR030C, strain SLT2, stronger effect = lower value 0.991 and 0.902 | locus YHR079C, strain IRE1 (second series), stronger effect = lower value 0.989 | locus YHR079C, strain IRE1, stronger effect = lower value 0.91 | locus YHR094C, strain hxt1, stronger effect = lower value 0.999 | locus YHR129C, strain ARP1, stronger effect = lower value 1 | locus YHR142W, strain chs7, stronger effect = lower value 0.946 | locus YHR200W, strain rpn10, stronger effect = lower value 0.985 | locus YIL066C, strain RNR3, stronger effect = lower value 1.01 | locus YIL073C, strain SPO22, stronger effect = lower value 0.969 | locus YIL125W, strain kgd1, stronger effect = lower value 0.987 | locus YIR030C, strain dcg1, stronger effect = lower value 0.994 | locus YJL092W, strain hpr5, stronger effect = lower value 0.971 | locus YJL095W, strain BCK1 (second series), stronger effect = lower value 0.982 | locus YJL095W, strain BCK1, stronger effect = lower value 0.969 and 0.892 | locus YJL115W, strain asf1, stronger effect = lower value 0.951 | locus YJL129C, strain trk1, stronger effect = lower value 0.968 | locus YJL134W, strain LCB3, stronger effect = lower value 1 | locus YJL154C, strain vps35, stronger effect = lower value 0.971 | locus YJL164C, strain tpk1, stronger effect = lower value 0.957 | locus YJL166W, strain qcr8, stronger effect = lower value 0.964 | locus YJL168C, strain set2, stronger effect = lower value 0.989 | locus YJL187C, strain SWE1 (second series), stronger effect = lower value 1.01 | locus YJL187C, strain SWE1, stronger effect = lower value 0.973 | locus YJR043C, strain POL32, stronger effect = lower value 0.979 | locus YJR066W, strain TOR1, stronger effect = lower value 0.87

— PubChem BioAssay AID1159580 (chemical genetic matrix, 2015)
